Reference: the supplement of paper PMC11732987, “Enantioselective OTUD7B fragment discovery through chemoproteomics screening and high-throughput optimisation” (Communications Chemistry, 2025)

Key:
Assay in all cases: log2 ratio of Biotin-Ahx-Ub-VS probe labelling (fragment/DMSO); higher = less target engagement (more negative = stronger competition), active = hit call of the paper (q ≤ 0.05, log2 ratio ≤ -1)
Conditions in all cases: compound concentration: 200 uM; treatment time: 3 h
[1] = biological target: T1, OTUD6B (UniProt Q8N6M0)
T1 sequence (whole entry): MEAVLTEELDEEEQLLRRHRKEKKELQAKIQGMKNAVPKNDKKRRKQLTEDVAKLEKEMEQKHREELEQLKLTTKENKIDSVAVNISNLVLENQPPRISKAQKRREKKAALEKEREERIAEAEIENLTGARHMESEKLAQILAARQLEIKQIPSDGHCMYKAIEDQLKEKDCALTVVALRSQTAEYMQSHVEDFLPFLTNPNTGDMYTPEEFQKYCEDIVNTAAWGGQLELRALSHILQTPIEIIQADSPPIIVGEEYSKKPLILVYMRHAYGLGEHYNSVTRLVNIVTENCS
Method in brief: (§1)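 Using Biotin-Ahx-Ub-VS at 0.5 µM final for 1 h, DUBs were labelled in HEK293T lysate (495 µg per sample) that had first been treated in triplicate with fragment at 200 µM or vehicle for 3 h. NeutrAvidin enrichment, LysC and trypsin digestion and diaPASEF LC-MS/MS followed. Spectronaut label-free quantities were global-median-normalised. Values are average log2 fragment/vehicle ratios by unpaired t-test, using proteins with ≥2 unique peptides.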

[2] = biological target: T2, OTUD7B (UniProt Q6GQQ9)
T2 sequence (whole entry): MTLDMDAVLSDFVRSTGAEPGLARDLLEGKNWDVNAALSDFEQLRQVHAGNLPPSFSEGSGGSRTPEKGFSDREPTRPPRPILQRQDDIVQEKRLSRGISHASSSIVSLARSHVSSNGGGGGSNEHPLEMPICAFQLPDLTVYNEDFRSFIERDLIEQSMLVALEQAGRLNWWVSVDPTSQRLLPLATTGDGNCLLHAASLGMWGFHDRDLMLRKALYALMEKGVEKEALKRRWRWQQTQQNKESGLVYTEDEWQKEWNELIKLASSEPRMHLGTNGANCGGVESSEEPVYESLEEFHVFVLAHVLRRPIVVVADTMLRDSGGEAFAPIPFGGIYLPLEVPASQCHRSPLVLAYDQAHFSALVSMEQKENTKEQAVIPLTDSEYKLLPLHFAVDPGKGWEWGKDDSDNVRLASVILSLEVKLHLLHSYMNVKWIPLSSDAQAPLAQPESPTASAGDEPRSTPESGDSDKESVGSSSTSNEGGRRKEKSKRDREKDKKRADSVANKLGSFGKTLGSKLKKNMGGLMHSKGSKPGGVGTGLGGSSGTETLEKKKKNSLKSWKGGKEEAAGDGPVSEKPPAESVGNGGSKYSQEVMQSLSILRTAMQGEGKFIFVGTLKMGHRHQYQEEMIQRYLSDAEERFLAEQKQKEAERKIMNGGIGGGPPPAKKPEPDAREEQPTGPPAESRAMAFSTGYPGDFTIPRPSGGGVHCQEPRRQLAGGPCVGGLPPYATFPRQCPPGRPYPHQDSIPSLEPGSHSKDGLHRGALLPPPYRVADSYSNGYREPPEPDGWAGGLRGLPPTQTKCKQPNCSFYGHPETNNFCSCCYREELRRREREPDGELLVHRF
Method in brief: as §1

[3] = biological target: PRPF8 (UniProt Q6P2Q9)
Method in brief: as §1

[4] = biological target: T3, PSMD7 (UniProt P51665)
T3 sequence (whole entry): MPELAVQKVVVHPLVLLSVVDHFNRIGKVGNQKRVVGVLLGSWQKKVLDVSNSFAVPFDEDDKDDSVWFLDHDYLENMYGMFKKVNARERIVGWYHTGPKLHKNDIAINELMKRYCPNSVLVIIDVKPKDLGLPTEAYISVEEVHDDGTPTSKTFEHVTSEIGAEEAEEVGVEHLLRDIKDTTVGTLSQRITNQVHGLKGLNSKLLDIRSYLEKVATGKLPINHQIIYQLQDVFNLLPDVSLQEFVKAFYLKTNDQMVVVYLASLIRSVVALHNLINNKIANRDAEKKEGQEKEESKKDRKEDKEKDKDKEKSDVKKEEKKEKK
Method in brief: as §1

[5] = biological target: UCHL1 (UniProt P09936)
UCHL1, sequence (P09936 whole entry, looked up): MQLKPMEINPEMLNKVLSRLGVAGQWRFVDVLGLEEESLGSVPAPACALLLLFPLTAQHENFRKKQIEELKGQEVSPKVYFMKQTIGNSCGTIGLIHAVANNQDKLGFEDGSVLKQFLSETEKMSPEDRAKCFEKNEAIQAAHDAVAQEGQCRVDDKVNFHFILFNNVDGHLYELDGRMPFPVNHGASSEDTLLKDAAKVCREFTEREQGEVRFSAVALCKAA
Method in brief: as §1

[6] = biological target: T4, UCHL3 (UniProt P15374)
T4 sequence (whole entry): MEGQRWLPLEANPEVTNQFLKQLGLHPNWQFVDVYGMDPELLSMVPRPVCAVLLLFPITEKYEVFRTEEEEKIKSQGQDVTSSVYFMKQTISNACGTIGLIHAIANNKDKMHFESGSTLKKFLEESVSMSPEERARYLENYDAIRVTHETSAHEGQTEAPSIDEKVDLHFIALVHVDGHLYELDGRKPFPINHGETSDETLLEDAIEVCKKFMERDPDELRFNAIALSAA
Method in brief: as §1

[7] = biological target: T5, UCHL5 (UniProt Q9Y5K5)
T5 sequence (whole entry): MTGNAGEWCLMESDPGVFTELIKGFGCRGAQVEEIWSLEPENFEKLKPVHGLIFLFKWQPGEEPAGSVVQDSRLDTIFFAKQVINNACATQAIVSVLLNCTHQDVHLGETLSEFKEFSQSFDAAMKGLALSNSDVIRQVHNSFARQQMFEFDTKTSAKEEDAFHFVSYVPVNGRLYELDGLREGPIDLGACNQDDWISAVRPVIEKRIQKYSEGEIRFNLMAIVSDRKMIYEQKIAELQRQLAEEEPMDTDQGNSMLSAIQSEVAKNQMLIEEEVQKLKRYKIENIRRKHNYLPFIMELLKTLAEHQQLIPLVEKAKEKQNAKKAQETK
Method in brief: as §1

[8] = biological target: USP10 (UniProt Q14694)
USP10, sequence (Q14694 whole entry): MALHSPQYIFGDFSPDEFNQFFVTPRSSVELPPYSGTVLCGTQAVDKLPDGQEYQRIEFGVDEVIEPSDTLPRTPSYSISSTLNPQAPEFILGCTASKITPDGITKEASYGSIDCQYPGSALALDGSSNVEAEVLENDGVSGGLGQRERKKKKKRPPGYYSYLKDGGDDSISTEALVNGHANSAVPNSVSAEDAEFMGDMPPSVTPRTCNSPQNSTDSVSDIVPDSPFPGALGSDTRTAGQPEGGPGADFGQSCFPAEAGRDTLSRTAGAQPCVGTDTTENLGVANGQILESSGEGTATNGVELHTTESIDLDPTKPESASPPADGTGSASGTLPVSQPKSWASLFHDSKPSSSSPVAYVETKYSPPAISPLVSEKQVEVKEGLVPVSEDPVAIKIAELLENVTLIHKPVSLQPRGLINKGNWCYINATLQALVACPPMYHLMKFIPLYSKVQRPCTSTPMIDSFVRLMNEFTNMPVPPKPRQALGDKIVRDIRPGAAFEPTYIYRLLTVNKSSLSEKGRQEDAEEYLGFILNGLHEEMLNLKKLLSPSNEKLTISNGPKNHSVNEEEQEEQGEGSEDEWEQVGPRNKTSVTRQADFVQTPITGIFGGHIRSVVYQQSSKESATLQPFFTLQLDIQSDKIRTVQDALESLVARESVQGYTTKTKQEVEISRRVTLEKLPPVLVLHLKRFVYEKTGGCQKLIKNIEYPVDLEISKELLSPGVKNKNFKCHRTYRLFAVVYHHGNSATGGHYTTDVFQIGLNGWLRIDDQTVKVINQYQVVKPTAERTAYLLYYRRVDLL
Method in brief: as §1

[9] = biological target: T6, USP15 (UniProt Q9Y4E8)
T6 sequence (whole entry): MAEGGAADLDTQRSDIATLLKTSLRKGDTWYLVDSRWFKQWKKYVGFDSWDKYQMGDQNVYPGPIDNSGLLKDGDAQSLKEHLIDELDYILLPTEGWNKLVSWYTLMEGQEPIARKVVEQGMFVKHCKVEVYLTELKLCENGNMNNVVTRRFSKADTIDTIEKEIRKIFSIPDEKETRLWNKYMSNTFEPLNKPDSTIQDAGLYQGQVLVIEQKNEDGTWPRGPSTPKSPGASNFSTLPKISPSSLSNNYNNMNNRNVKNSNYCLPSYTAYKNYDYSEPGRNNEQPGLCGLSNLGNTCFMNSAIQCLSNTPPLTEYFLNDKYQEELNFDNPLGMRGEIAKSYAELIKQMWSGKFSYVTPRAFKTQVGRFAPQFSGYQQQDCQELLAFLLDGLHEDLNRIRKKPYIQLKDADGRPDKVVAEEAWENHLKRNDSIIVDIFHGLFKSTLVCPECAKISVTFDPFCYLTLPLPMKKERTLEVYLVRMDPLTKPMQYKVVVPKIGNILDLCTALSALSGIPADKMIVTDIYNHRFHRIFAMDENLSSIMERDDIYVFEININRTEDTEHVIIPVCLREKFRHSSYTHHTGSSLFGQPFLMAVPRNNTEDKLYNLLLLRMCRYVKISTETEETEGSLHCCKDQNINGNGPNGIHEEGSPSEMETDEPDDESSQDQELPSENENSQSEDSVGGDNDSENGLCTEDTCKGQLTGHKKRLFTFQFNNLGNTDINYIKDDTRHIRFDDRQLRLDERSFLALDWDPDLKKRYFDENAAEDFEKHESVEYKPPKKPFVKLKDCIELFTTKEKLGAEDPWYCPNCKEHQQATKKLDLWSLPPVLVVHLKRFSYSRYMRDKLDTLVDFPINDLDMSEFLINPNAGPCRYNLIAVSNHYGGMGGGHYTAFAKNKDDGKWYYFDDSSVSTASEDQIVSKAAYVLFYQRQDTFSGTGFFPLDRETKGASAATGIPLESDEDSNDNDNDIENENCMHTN
Method in brief: as §1

[10] = biological target: USP16 (UniProt Q9Y5T5)
USP16, sequence (Q9Y5T5 whole entry, looked up): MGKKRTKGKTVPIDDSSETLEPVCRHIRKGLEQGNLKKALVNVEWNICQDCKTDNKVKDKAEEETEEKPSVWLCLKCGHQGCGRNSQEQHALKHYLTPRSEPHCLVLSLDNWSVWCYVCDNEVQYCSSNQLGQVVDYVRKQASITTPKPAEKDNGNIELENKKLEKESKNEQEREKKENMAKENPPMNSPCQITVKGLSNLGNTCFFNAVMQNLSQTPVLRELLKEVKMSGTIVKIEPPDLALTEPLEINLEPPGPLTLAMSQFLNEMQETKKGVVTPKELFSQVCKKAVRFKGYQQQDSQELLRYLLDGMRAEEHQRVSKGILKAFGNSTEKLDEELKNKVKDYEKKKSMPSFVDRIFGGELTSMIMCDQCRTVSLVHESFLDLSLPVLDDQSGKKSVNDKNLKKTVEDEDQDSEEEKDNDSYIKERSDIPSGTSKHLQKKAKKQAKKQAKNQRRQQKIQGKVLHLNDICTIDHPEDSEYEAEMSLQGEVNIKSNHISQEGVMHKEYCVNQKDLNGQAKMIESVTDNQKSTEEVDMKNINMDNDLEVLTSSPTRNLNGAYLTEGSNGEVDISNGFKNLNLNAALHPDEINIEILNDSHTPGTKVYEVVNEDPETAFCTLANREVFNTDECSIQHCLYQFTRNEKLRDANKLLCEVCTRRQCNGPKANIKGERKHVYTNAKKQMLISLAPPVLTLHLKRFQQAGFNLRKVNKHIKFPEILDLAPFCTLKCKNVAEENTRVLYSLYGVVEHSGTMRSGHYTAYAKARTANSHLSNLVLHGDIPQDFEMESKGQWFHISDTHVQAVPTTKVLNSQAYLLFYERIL
Method in brief: as §1

Measured: log2 ratio of Biotin-Ahx-Ub-VS probe labelling

Cl.Cn1ncc2c1CC(NC(=O)CCl)CC2 (stereo not given)
active: [5] -1.84
inactive: [1] 0.0134 | [2] -0.999 | [3] 0.142 | [4] -0.2 | [6] 0.377 | [7] -0.0217 | [8] -0.106 | [9] -0.0211 | [10] -0.62
